Data from PubChem BioAssay.

Assay: probe aShh binding to arrayed compounds – biochemical, biotinylated probe, 635/667 nm fluorescence, primary screen (AID 1114);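 note: probe is biotin-labelled aShh protein from a stem cell growth factor screen; measures binding of labelled protein to compounds printed on the slide; score merges feature fluorescence at 667 nm with signal-to-noise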
Conditions: small-molecule microarray, higher = more signal
`COc1cc(C(O)C2C=CC3C(=O)N(C)C(=O)C3N2Nc2ccccc2)cc(OC)c1OC` (stereo not drawn) showed a composite z-score of 0.0725. With `[N-]=[N+]=NCc1ccccc1[C@H]1OC(c2ccc(OCCCO)cc2)=N[C@@]1(Cc1ccccc1N=[N+]=[N-])C(=O)NCC(O)CO` (stereo partly drawn) the composite z-score was 0.28. `COC(=O)[C@@]1(Cc2ccc(OC)cc2)[C@H]2c3cc(C(=O)N(C)C)n(Cc4ccc(OC(F)(F)F)cc4)c3C[C@H]2CN1C(=O)c1ccccc1` gave a composite z-score of 0.337. For `C=C(/C(=C/C[C@H](OC(C)=O)c1ccc(CO)o1)c1cnc2ccccc2c1)C(C)C`, the composite z-score was 0.149. With `Cc1ccc(S[C@]2(C(=O)NCc3ccccc3)CC(=O)N(C3CCCCC3)[C@@H]2c2ccc(CO)cc2I)cc1` the composite z-score was -0.0324. For `COc1ccc([Si](C)(C)[C@@H]2[C@@H](CC(=O)N3Cc4ccccc4C[C@H]3CO)O[C@]3(C(=O)N(Cc4ccc(N5C(=O)c6cccc7cccc5c67)cc4)c4ccccc43)[C@H]2C)cc1`, the composite z-score was 0.0952. In the case of `CCOC(=O)C[C@H]1[C@H](OC(=O)c2ccccc2-c2ccccc2)[C@@H](NC(=O)c2ccc3ccccc3n2)c2cc(OCCCO)ccc2N1C(=O)Cc1ccc(OC)cc1`, the composite z-score was -0.182. With `CCOc1cc(C(O)C2C=CC3C(=O)NC(=O)C3N2Nc2ccc(Cl)cc2Cl)ccc1O` (stereo not drawn) the composite z-score was 0.0062. Work on `Cc1ccc(NN2C(C(O)c3c(F)cccc3Cl)C=CC3C(=O)N(C4CCCCC4)C(=O)C32)cc1` (stereo not drawn) yielded a composite z-score of 0.261. For `CCOC(=O)C[C@H]1[C@H](OC(=O)c2ccc(-c3ccccc3)cc2)[C@@H](NC(=O)CC(C)C)c2cc(OCCCO)ccc2N1C(=O)c1ccc2ccccc2n1`, the composite z-score was 0.0723. Work on `COC(=O)[C@@]1(Cc2ccccc2)[C@H]2c3cc(C(=O)N4CCCC4)n(CCc4ccccn4)c3C[C@H]2CN1C(=O)c1ccccc1` yielded a composite z-score of -0.353. `Cc1ccc(S[C@]2(C(=O)NC(C)C)CC(=O)N(Cc3cc(C(F)(F)F)cc(C(F)(F)F)c3)[C@@H]2c2ccc(CO)cc2)cc1` showed a composite z-score of -0.393.

Assay: probe aNog binding to arrayed compounds – biochemical, biotinylated probe, 635/667 nm fluorescence, primary screen (AID 1115);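 note: probe is biotinylated aNog protein used at 0.15 µg/mL for 1 h at 4 C; z-score combines 667 nm fluorescence of each spot with its signal to noise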
Conditions: small-molecule microarray, higher = more signal
For `CC(C)[Si]1(C(C)C)OCc2cc(C3CC3)nc(-c3ccc(Oc4ccccc4)cc3)c21`, the composite z-score was -0.0208. With `O=C1NC(=O)C2C1C=CC(C(O)c1ccco1)N2Nc1ccc(Cl)cc1Cl` (stereo not drawn) the composite z-score was -0.3. For `Cc1ccc(N2C(=O)c3ccccc3[C@@H](C(=O)NCCCN(C)C)[C@@H]2c2ccc(CO)cc2)nc1`, the composite z-score was -0.577. `CCCCCCc1nc(Cc2cc(OC)c(OC)c(OC)c2)cc2c1[Si](C(C)C)(C(C)C)OC2` gave a composite z-score of -0.174. With `CCOC(=O)C1=C[C@@H](C(C)(C)C)N(S(=O)(=O)c2ccc(C)cc2)[C@H]1c1cccc2ccccc12` the composite z-score was -0.145. In the case of `COc1cc2c(cc1O)C(c1cccs1)N(Cc1cc3c(cc1Br)OCO3)CC2` (stereo not drawn), the composite z-score was 1.03. `C=CCNC(=O)[C@@H]1[C@H]2C(=O)O[C@H](c3ccccc3)[C@H](c3ccccc3)N2[C@H](c2ccccc2OCCO)[C@@]12C(=O)Nc1ccc(C#CCC(C(=O)OC)C(=O)OC)cc12` gave a composite z-score of -0.303. In the case of `C=CCN1C(=O)[C@]2(CCS(=O)(=O)c3ccccc3)N=C(c3ccc(OCCCO)cc3)O[C@@H]2c2ccccc21`, the composite z-score was 0.033. For `CC(c1ccccc1)C(O)C1C=CC2C(=O)N(C)C(=O)C2N1Nc1ccccc1` (stereo not drawn), the composite z-score was 0.462. For `N#Cc1ccc(NN2C(C(O)c3ccc(Br)cc3)C=CC3C(=O)N(c4ccccc4)C(=O)C32)cc1` (stereo not drawn), the composite z-score was 2.03. In the case of `COc1ccc([Si](C)(C)[C@@H]2[C@@H](CCO)O[C@]3(C(=O)N(Cc4cccc(NC(=O)[C@H](C)O)c4)c4ccccc43)[C@H]2C)cc1`, the composite z-score was 0.638. `CCCCC(CC)C(O)C1C=CC2C(=O)N(C)C(=O)C2N1Nc1ccccc1` (stereo not drawn) gave a composite z-score of 0.558. With `COCCOC(=O)N1C(=O)[C@@]2(c3cc(C#CCCO)ccc31)[C@H](c1ccc(OCCO)cc1)N1[C@H](c3ccccc3)[C@H](c3ccccc3)OC(=O)[C@H]1[C@@H]2C(=O)Nc1nc2ccccc2s1` the composite z-score was 0.0947. `[N-]=[N+]=NCc1ccccc1[C@@H]1OC(c2ccc(OCCCO)cc2)=N[C@]1(CCS(=O)(=O)c1ccccc1)C(=O)O` showed a composite z-score of 0.592. In the case of `O=C1C[C@]2(c3ccc([N+](=O)[O-])cc3)C(=O)N(C3CC3)c3cc(CO)ccc3[C@H]2N1CC12CC3CC(CC(C3)C1)C2`, the composite z-score was 0.632. Molecule `CCCC[C@@H]1C[C@H]1[C@@H](NC(=O)c1cccs1)c1ccccc1C(F)(F)F` has a composite z-score of 1.52. In the case of `O=C(Cc1ccccc1)[C@H]1C2C=CCCC(c3ccccc3)=C2CN1Cc1ccccc1` (stereo partly drawn), the composite z-score was 0.0326. `COC(=O)[C@]1(CCS(=O)(=O)c2ccccc2)N=C(c2ccc(OCCCO)cc2)O[C@@H]1c1ccccc1N=[N+]=[N-]` showed a composite z-score of 0.897. With `COCCOC(=O)N1C(=O)[C@@]2(c3cc(C#CC4=CCCCC4)ccc31)[C@H](c1ccccc1OCCO)N1[C@H](c3ccccc3)[C@H](c3ccccc3)OC(=O)[C@H]1[C@@H]2C(=O)N1CCN(c2ncccn2)CC1` the composite z-score was -0.404. With `CN(C)C(=O)[C@@]1(Cc2ccccc2)N=C(c2ccc(OCCCO)cc2)O[C@H]1c1ccccc1` the composite z-score was -0.332. With `COc1ccc(C#Cc2ccc3c(c2)[C@]2(C(=O)N3)[C@H](C(=O)O)[C@H]3C(=O)O[C@H](c4ccccc4)[C@H](c4ccccc4)N3[C@@H]2c2ccc(O)cc2)cc1` the composite z-score was -0.0446. `CCCCC[C@H]1OC[C@@]23C=C(Br)[C@@H](CC12)[C@@]1(CO1)C3=O` (stereo partly drawn) gave a composite z-score of -0.183. `CC1CC/C=C\[C@H]2OC34C=CCN(c5ccc(Cl)cc5)C(=O)[C@H]3N(C(C)CO)C(=O)[C@]4(C)C2C(=O)O1` (stereo partly drawn) showed a composite z-score of -0.0133. `COc1cc2c(cc1O)C(C1CC1)N(Cc1cccc(OC(F)(F)F)c1)CC2` (stereo not drawn) gave a composite z-score of -0.147. Molecule `COc1cc(C(O)C2C=CC3C(=O)N(C)C(=O)C3N2Nc2ccccc2)cc(OC)c1OC` (stereo not drawn) has a composite z-score of 2.22. `[N-]=[N+]=NCc1ccccc1[C@H]1OC(c2ccc(OCCCO)cc2)=N[C@@]1(Cc1ccccc1N=[N+]=[N-])C(=O)NCC(O)CO` (stereo partly drawn) showed a composite z-score of 1.63. Molecule `COC(=O)[C@@]1(Cc2ccc(OC)cc2)[C@H]2c3cc(C(=O)N(C)C)n(Cc4ccc(OC(F)(F)F)cc4)c3C[C@H]2CN1C(=O)c1ccccc1` has a composite z-score of 0.196. With `C=C(/C(=C/C[C@H](OC(C)=O)c1ccc(CO)o1)c1cnc2ccccc2c1)C(C)C` the composite z-score was 0.33. `Cc1ccc(S[C@]2(C(=O)NCc3ccccc3)CC(=O)N(C3CCCCC3)[C@@H]2c2ccc(CO)cc2I)cc1` showed a composite z-score of -0.18. For `COc1ccc([Si](C)(C)[C@@H]2[C@@H](CC(=O)N3Cc4ccccc4C[C@H]3CO)O[C@]3(C(=O)N(Cc4ccc(N5C(=O)c6cccc7cccc5c67)cc4)c4ccccc43)[C@H]2C)cc1`, the composite z-score was 0.251. Work on `CCOC(=O)C[C@H]1[C@H](OC(=O)c2ccccc2-c2ccccc2)[C@@H](NC(=O)c2ccc3ccccc3n2)c2cc(OCCCO)ccc2N1C(=O)Cc1ccc(OC)cc1` yielded a composite z-score of -0.147. `CCOc1cc(C(O)C2C=CC3C(=O)NC(=O)C3N2Nc2ccc(Cl)cc2Cl)ccc1O` (stereo not drawn) showed a composite z-score of 0.119. With `Cc1ccc(NN2C(C(O)c3c(F)cccc3Cl)C=CC3C(=O)N(C4CCCCC4)C(=O)C32)cc1` (stereo not drawn) the composite z-score was 1.22. Molecule `CCOC(=O)C[C@H]1[C@H](OC(=O)c2ccc(-c3ccccc3)cc2)[C@@H](NC(=O)CC(C)C)c2cc(OCCCO)ccc2N1C(=O)c1ccc2ccccc2n1` has a composite z-score of 0.39. `COC(=O)[C@@]1(Cc2ccccc2)[C@H]2c3cc(C(=O)N4CCCC4)n(CCc4ccccn4)c3C[C@H]2CN1C(=O)c1ccccc1` gave a composite z-score of 1.84. Work on `Cc1ccc(S[C@]2(C(=O)NC(C)C)CC(=O)N(Cc3cc(C(F)(F)F)cc(C(F)(F)F)c3)[C@@H]2c2ccc(CO)cc2)cc1` yielded a composite z-score of -0.143.
